What all share (assay): DAPPL (digital affinity profiling via proximity ligation, sequencing); 10 mM Tris-HCl pH 7.5, 50 mM NaCl, 1 mM DTT, 4% glycerol, room temperature, 30 min; GST-TFs on glutathione beads, 16-mer random dsDNA library, 0.1% formaldehyde crosslink after washing; high values mean tight binding
One experiment concerns the target T1, FEV (Homo sapiens, UniProt Q99581 1-238).
T1 sequence: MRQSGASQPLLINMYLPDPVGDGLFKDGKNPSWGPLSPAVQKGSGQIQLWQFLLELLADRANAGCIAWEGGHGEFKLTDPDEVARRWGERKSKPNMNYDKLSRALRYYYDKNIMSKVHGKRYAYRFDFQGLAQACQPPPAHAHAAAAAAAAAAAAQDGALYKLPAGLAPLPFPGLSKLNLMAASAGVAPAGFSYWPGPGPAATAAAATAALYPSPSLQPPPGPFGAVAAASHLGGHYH
To be noted: protein: recombinant; tags: N-terminal GST; dsDNA, one strand shown. In outline: (§1)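 In yeast, human transcription factors were expressed with a GST fusion, then pulled down on glutathione beads and given DNA barcodes. Pooled with a tag-only sample, they were exposed to 200 nmole of a 16-mer random double-stranded DNA library (Tris/NaCl/DTT/glycerol buffer, room temperature, 30 min), washed, crosslinked with 0.1% formaldehyde, proximity-ligated using BsaI/T4 ligase for 1 h at 37 °C, PCR-amplified and read on an Illumina NextSeq500. Each hexamer's frequency of reads for a factor, divided by the matching frequency for the tag-only sample, gives the binding signal.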

For another experiment, the target named is ETV5 (Homo sapiens, UniProt P41161 1-510). To be noted: protein: recombinant; tags: N-terminal GST; dsDNA, one strand shown. In outline: as §1
ETV5, sequence (P41161 whole entry): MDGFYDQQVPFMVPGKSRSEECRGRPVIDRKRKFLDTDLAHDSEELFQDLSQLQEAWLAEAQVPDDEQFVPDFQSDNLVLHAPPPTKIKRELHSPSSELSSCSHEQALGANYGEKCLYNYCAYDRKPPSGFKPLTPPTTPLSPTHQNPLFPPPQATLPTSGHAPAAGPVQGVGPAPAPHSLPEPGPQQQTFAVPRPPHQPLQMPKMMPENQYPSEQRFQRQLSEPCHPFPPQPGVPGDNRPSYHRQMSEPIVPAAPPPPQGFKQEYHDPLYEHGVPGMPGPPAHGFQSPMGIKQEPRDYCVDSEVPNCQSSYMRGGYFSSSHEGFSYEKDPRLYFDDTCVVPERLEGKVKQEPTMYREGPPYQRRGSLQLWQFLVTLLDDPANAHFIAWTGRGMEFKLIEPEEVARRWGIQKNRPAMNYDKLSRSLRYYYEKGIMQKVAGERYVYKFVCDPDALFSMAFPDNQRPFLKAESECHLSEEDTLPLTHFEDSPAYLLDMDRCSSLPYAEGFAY
Another experiment deals with HSF1 (Homo sapiens, UniProt Q00613 1-529). Particulars: protein: recombinant; tags: N-terminal GST; chain copies: 3; dsDNA, one strand shown. In outline:
as §1

In another experiment the target is T2, SPIC (Homo sapiens, UniProt Q8N5J4 1-248).
T2 sequence: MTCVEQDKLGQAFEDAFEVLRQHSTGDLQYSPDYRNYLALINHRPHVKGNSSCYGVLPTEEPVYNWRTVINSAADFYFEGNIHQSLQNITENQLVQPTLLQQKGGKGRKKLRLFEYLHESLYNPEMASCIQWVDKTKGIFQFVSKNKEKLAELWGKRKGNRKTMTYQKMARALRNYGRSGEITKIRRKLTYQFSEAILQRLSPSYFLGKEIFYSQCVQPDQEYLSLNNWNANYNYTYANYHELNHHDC
Particulars: protein: recombinant; tags: N-terminal GST; dsDNA, one strand shown. In a few lines: as §1

The target in another experiment is ELF4 (Homo sapiens, UniProt Q99607 1-663). Particulars: protein: recombinant; tags: N-terminal GST; dsDNA, one strand shown. In outline:
as §1

The target in another experiment is T3, ELK4 (Homo sapiens, UniProt P28324-2 1-405).
T3 sequence: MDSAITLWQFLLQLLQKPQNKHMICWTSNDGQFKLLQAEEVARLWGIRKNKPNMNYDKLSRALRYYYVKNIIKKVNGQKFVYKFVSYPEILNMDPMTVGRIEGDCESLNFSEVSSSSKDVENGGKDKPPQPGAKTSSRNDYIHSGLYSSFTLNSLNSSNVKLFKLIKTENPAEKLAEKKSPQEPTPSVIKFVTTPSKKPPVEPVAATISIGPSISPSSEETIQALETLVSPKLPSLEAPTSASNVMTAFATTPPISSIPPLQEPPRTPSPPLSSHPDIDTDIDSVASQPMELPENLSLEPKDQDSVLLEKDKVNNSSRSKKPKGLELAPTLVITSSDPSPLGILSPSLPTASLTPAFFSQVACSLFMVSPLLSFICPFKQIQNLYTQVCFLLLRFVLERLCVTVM
To be noted: protein: recombinant; tags: N-terminal GST; dsDNA, one strand shown. In outline: as §1

In the next experiment the target is T4, ETV2 (Homo sapiens, UniProt O00321 1-342).
T4 sequence: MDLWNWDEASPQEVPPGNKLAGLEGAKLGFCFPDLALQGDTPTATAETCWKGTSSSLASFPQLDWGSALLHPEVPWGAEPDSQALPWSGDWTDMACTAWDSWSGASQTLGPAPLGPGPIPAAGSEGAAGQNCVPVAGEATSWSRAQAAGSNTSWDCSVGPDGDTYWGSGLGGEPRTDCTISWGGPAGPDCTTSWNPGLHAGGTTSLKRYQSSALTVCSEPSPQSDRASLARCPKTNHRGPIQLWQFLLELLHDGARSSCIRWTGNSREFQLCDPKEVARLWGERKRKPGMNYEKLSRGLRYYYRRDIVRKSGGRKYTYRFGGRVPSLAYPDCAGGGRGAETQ
Particulars: protein: recombinant; tags: N-terminal GST; dsDNA, one strand shown. In outline: as §1

For another experiment, the target named is T5, ELF3 (Homo sapiens, UniProt P78545 1-371).
T5 sequence: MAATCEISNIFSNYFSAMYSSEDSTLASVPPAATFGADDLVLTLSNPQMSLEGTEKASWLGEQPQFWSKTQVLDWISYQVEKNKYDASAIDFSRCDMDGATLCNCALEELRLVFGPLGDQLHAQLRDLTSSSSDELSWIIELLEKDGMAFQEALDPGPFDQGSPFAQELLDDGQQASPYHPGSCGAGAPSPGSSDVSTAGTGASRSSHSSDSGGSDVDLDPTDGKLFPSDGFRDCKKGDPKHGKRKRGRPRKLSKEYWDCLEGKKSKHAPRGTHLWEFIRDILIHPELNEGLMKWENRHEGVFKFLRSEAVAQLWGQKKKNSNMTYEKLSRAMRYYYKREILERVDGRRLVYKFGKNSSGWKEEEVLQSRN
To be noted: protein: recombinant; tags: N-terminal GST; dsDNA, one strand shown. In outline:
as §1

The next experiment addresses CRX (Homo sapiens, UniProt O43186 1-299). To be noted: protein: recombinant; tags: N-terminal GST; dsDNA, one strand shown. In a few lines:
as §1

A further experiment addresses ETV1 (Homo sapiens, UniProt P50549 1-477). To be noted: protein: recombinant; tags: N-terminal GST; dsDNA, one strand shown. In a few lines: as §1
The target in the next experiment is T6, ERF (Homo sapiens, UniProt P50548 1-548).
T6 sequence: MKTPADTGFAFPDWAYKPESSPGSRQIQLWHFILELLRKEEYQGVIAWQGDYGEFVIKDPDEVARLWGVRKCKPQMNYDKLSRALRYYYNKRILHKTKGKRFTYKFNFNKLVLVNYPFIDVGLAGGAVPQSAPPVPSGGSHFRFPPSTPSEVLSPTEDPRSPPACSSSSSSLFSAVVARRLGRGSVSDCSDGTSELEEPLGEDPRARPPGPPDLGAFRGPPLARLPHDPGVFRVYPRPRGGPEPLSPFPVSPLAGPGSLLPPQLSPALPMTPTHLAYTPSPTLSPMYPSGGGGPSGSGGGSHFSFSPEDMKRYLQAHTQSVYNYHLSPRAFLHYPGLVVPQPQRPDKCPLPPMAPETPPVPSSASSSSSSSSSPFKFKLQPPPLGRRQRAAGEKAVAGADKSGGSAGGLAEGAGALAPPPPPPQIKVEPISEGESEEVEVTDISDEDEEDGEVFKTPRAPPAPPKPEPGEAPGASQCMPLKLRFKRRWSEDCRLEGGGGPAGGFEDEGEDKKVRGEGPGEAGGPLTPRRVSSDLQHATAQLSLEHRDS
Particulars: protein: recombinant; tags: N-terminal GST; dsDNA, one strand shown. In outline: as §1

In a further experiment the target is T7, ETV3L (Homo sapiens, UniProt Q6ZN32 1-361).
T7 sequence: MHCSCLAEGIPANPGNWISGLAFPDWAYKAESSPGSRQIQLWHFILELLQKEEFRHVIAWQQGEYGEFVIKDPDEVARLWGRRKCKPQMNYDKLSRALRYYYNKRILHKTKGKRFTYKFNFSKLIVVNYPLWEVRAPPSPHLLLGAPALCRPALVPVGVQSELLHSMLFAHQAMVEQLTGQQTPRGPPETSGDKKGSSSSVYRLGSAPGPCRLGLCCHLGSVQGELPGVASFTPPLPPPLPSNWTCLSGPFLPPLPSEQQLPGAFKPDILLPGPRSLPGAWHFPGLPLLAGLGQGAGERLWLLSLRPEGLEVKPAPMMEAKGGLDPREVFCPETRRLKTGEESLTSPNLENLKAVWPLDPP
To be noted: protein: recombinant; tags: N-terminal GST; dsDNA, one strand shown. In outline: as §1

Another experiment has as its target T8, ETS2 (Homo sapiens, UniProt P15036 1-469).
T8 sequence: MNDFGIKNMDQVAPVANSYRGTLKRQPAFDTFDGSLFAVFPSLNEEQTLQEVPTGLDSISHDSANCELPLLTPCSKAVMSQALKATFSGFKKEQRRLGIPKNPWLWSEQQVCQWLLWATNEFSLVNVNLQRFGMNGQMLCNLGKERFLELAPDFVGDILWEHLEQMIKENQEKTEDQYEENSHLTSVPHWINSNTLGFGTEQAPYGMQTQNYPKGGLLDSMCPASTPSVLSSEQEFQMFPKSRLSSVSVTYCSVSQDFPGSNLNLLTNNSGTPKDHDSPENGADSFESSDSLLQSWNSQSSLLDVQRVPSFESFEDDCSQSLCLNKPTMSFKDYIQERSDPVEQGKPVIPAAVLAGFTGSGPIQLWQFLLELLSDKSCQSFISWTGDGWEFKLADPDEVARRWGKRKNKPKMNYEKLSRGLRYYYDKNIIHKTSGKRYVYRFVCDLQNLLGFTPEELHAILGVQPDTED
To be noted: protein: recombinant; tags: N-terminal GST; dsDNA, one strand shown. In a few lines:
as §1

In another experiment the target is T9, SPDEF (Homo sapiens, UniProt O95238 1-335).
T9 sequence: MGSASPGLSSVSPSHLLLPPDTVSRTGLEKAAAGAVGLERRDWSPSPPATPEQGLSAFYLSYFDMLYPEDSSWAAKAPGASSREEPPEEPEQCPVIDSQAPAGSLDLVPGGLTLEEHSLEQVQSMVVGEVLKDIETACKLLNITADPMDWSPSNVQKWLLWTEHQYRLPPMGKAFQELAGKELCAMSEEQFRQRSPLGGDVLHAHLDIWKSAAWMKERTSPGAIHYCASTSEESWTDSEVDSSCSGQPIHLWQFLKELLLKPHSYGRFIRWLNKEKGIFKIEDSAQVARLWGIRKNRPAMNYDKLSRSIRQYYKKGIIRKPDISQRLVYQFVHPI
To be noted: protein: recombinant; tags: N-terminal GST; dsDNA, one strand shown. In outline:
as §1

The next experiment has as its target T10, ETV7 (Homo sapiens, UniProt Q9Y603 1-341).
T10 sequence: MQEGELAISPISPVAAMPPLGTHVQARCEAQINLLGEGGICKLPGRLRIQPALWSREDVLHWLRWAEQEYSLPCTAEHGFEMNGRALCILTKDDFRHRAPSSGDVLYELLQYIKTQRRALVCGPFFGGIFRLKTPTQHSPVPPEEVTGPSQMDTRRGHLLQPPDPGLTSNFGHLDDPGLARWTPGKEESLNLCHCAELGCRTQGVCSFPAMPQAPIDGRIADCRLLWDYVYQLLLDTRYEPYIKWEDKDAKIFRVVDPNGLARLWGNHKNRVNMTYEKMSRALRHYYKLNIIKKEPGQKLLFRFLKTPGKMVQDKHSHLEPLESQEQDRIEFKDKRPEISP
To be noted: protein: recombinant; tags: N-terminal GST; dsDNA, one strand shown. In outline: as §1

In a further experiment the target is T11, ELF5 (Homo sapiens, UniProt Q9UKW6-2 1-255).
T11 sequence: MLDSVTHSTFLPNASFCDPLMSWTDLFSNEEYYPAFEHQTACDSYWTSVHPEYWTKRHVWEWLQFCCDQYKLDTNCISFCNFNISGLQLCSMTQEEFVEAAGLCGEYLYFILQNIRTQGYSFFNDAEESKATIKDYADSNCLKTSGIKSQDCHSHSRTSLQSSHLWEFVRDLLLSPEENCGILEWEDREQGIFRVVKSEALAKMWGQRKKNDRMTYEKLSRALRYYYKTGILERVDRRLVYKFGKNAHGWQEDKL
Particulars: protein: recombinant; tags: N-terminal GST; dsDNA, one strand shown. In a few lines: as §1

Another experiment has as its target T12, ETV3 (Homo sapiens, UniProt P41162-2 1-143).
T12 sequence: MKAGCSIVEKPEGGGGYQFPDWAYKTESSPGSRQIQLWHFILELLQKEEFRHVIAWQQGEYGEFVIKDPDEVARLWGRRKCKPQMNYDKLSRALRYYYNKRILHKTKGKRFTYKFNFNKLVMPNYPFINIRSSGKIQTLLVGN
To be noted: protein: recombinant; tags: N-terminal GST; dsDNA, one strand shown. In a few lines: as §1

The target in a further experiment is ETV6 (Homo sapiens, UniProt P41212 1-452). Particulars: protein: recombinant; tags: N-terminal GST; dsDNA, one strand shown. In a few lines:
as §1

ELF4, sequence (Q99607 whole entry): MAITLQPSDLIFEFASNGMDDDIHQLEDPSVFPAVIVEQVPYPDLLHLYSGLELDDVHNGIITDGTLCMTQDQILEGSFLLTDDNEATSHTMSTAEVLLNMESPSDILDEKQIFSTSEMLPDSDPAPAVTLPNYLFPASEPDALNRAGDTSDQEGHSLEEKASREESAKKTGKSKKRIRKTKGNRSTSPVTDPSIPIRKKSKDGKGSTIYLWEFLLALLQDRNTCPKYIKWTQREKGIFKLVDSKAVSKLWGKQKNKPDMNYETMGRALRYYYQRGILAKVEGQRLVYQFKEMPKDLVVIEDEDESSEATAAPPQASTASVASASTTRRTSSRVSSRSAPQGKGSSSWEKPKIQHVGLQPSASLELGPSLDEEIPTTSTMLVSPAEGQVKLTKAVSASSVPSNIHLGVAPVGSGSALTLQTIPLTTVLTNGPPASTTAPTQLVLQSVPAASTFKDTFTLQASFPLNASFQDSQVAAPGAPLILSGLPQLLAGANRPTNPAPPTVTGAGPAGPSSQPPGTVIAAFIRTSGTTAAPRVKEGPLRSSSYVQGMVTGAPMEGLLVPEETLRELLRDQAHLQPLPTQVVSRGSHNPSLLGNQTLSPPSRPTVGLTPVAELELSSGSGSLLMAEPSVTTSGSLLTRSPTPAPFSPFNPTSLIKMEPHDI
ETV6, sequence (P41212 whole entry): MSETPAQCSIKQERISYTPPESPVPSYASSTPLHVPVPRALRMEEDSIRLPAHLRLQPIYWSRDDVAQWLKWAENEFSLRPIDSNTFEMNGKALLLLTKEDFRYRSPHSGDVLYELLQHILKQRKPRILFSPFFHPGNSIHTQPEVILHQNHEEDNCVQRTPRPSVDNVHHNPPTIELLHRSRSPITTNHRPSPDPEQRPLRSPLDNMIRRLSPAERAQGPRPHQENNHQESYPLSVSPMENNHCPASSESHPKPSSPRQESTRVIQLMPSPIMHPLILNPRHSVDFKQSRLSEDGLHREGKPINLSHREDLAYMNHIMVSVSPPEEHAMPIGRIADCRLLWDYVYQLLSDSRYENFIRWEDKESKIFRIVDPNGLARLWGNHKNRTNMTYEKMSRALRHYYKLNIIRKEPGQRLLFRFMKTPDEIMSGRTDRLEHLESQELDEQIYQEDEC
CRX, sequence (O43186 whole entry): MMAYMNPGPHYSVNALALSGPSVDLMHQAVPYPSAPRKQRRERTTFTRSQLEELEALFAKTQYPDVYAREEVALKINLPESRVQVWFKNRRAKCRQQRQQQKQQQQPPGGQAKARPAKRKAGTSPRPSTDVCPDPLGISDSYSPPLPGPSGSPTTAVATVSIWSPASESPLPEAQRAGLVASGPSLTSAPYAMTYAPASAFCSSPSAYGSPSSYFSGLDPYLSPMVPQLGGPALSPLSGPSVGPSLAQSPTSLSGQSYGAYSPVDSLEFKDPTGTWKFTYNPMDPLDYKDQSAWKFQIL
HSF1, sequence (Q00613 whole entry): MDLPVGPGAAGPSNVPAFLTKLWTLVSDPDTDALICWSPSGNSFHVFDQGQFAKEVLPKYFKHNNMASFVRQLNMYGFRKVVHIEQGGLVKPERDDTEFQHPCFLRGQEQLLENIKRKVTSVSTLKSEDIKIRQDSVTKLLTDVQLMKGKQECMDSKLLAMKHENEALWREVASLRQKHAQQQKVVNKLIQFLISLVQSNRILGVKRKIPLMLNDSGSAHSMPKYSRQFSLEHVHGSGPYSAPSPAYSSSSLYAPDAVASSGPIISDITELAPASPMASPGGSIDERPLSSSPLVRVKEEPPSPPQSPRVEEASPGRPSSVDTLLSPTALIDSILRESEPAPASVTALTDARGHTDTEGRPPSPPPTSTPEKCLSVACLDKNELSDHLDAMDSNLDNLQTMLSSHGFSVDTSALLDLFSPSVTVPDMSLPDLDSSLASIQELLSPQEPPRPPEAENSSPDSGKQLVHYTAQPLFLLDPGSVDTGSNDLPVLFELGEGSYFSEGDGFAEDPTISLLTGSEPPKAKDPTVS
ETV1, sequence (P50549 whole entry): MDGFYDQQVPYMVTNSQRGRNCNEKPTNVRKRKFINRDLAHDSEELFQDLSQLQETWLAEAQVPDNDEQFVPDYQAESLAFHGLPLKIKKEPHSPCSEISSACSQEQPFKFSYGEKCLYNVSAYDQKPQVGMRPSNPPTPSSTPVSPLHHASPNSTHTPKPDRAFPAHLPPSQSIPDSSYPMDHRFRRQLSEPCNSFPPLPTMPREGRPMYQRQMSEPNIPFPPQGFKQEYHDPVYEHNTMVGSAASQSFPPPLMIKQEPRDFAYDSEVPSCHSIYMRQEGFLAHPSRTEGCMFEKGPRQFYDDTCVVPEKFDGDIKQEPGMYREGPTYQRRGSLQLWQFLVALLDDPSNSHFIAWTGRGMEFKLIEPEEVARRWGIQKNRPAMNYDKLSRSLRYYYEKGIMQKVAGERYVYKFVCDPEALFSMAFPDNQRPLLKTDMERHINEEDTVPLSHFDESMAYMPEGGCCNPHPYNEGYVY

For ATTTTT, the binding signal with FEV is 1.15 fold enrichment (6-mer frequency, TF over GST control); with ETV5, 1.21 fold enrichment (6-mer frequency, TF over GST control); with HSF1, 1.31 fold enrichment (6-mer frequency, TF over GST control); with SPIC, 1.1 fold enrichment (6-mer frequency, TF over GST control); in the experiment with ELF4 it was 1.19 fold enrichment (6-mer frequency, TF over GST control); in the experiment with ELK4, 1.31 fold enrichment (6-mer frequency, TF over GST control). In addition, the binding signal with ETV2 is 1.29 fold enrichment (6-mer frequency, TF over GST control); in the experiment with ELF3 it was 1.2 fold enrichment (6-mer frequency, TF over GST control); with CRX, 1.28 fold enrichment (6-mer frequency, TF over GST control); in the experiment with ETV1, 1.28 fold enrichment (6-mer frequency, TF over GST control); with ERF, 1.21 fold enrichment (6-mer frequency, TF over GST control); in the experiment with ETV3L it was 1.2 fold enrichment (6-mer frequency, TF over GST control). The binding signal with ETS2 was 1.1 fold enrichment (6-mer frequency, TF over GST control); in the experiment with SPDEF, 1.15 fold enrichment (6-mer frequency, TF over GST control); with ETV7 it was 1.19 fold enrichment (6-mer frequency, TF over GST control); with ELF5 it was 1.16 fold enrichment (6-mer frequency, TF over GST control); in the experiment with ETV3 it was 1.17 fold enrichment (6-mer frequency, TF over GST control); in the experiment with ETV6 it was 1.17 fold enrichment (6-mer frequency, TF over GST control).

(Values after article PMC7862700, “An all-to-all approach to the identification of sequence-specific readers for epigenetic DNA modifications on cytosine”.)
